Assay results from PubChem BioAssay (EPA / NIEHS).
Several values for one entry are separate records, joined by “and”; a condition that tells them apart may be missing. Equal entries are not always repeated. The source holds several records for some structures; these can differ, active in one and inactive in another. Activity calls are given as the source filed them. The calls were made as follows, unless noted: active = hit-call score of the fitted dose curve at least 0.9, where 1 is the maximum; inactive = score below 0.9.

How the values were obtained:
[1] = Tanguay_ZF_120hpf_MO24: Oregon State University Tanguay Lab 24 Hour Post-fertilization zebrafish Assay for Mortality (AID 2284389)
Experimental: (§1) Tanguay_ZF_120hpf is a whole embryo, multiplexed endpoint assay using zebrafish larvae exposed for 120 hours post fertilization on a 96-well plate.Tanguay_ZF_120hpf_MO24 is one of one assay component(s) measured or calculated from the Tanguay_ZF_120hpf assay. It is designed to make measurements of zebrafish development as detected with brightfield microscopy of developing zebrafish embryos.Data from the assay component Tanguay_ZF_120hpf_MO24 was analyzed into 1 assay endpoints. This assay endpoint, Tanguay_ZF_120hpf_MO24, was analyzed in the positive analysis fitting direction relative to DMSO as the negative control and baseline of activity. […]
(§2) Zebrafish husbandry: Tropical 5D wild-type adult zebrafish were housed in at an approximate density of 1000 per 100 gallon tank at the Sinnhuber Aquatic Research Laboratory, Oregon State University, Corvallis, OR. […] At 24 hpf, embryos were assessed for photomotor response using a custom photomotor response analysis tool (PRAT) and for developmental toxicity endpoints (MO24: mortality at 24 hpf, DP: developmental progression, SM: spontaneous movement, and NC: notochord distortion). At 120 hpf, locomotor activity was measured using Viewpoint Zebralab and assessed for 13 endpoints. […] If mortality occurred for an embryo (at either 24 or 120 hpf), the non-mortality endpoints were not measured.

[2] = Tanguay_ZF_120hpf_DP24: Oregon State University Tanguay Lab 24 Hour Post-fertilization zebrafish Assay for Delayed Development (AID 2284390)
Experimental: as §1, with “plate.Tanguay_ZF_120hpf_DP24” for “plate.Tanguay_ZF_120hpf_MO24”, “Tanguay_ZF_120hpf_DP24” for “Tanguay_ZF_120hpf_MO24”, “Tanguay_ZF_120hpf_DP24,” for “Tanguay_ZF_120hpf_MO24,”
as §2

[3] = Tanguay_ZF_120hpf_CRAN: Oregon State University Tanguay Lab 120 Hour Post-fertilization zebrafish Assay for Craniofacial Malformation (AID 2284397)
Experimental: as §1, with “plate.Tanguay_ZF_120hpf_CRAN” for “plate.Tanguay_ZF_120hpf_MO24”, “Tanguay_ZF_120hpf_CRAN” for “Tanguay_ZF_120hpf_MO24”, “Tanguay_ZF_120hpf_CRAN,” for “Tanguay_ZF_120hpf_MO24,”
as §2

[4] = Tanguay_ZF_120hpf_AXIS: Oregon State University Tanguay Lab 120 Hour Post-fertilization zebrafish Assay for Axial Malformation (AID 2284398)
Procedure, shortened: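 Scoring was binary (present or absent) for body-axis defects, judged by brightfield imaging at 120 hpf in surviving larvae. Exposure was static at 28C from 6 hpf in chorion-free 5D wild-type embryos, with 0.64% DMSO vehicle.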

[5] = Tanguay_ZF_120hpf_MORT: Oregon State University Tanguay Lab 120 Hour Post-fertilization zebrafish Assay for Mortality (AID 2284399)
Procedure, shortened: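 Mortality, recorded present/absent via brightfield imaging at 24 and 120 hpf, in 5D zebrafish embryos exposed statically from 6 hpf after pronase chorion removal. Exposure at 28C, 0.64% DMSO vehicle, DMSO baseline.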

[6] = Tanguay_ZF_120hpf_EDEM: Oregon State University Tanguay Lab 120 Hour Post-fertilization zebrafish Assay for Edema Malformation (AID 2284400)
Procedure, shortened: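 Edema recorded as a binary endpoint under brightfield at 120 hpf, excluding embryos that died. Exposure was static, sealed, 28C, from 6 hpf in dechorionated wild-type larvae, final DMSO 0.64%, DMSO as baseline.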

[7] = Tanguay_ZF_120hpf_MUSC: Oregon State University Tanguay Lab 120 Hour Post-fertilization zebrafish Assay for Muscle Malformation (AID 2284401)
Procedure, shortened: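 Scored as a binary brightfield endpoint at 120 hpf, fitted versus DMSO. Single dechorionated wild-type (Tropical 5D) zebrafish embryos per well, statically exposed at 28C from 6 hpf onward with final DMSO 0.64%.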

[8] = Tanguay_ZF_120hpf_BRN: Oregon State University Tanguay Lab 120 Hour Post-fertilization zebrafish Assay for Brain Region Malformation (AID 2284402)
Experimental: Tanguay_ZF_120hpf is a whole embryo, multiplexed endpoint assay using zebrafish larvae exposed for 120 hours post fertilization on a 96-well plate.Tanguay_ZF_120hpf_BRN is one of one assay component(s) measured or calculated from the Tanguay_ZF_120hpf assay. It is designed to make measurements of zebrafish development as detected with brightfield microscopy of developing zebrafish embryos.Data from the assay component Tanguay_ZF_120hpf_BRN was analyzed into 1 assay endpoints. This assay endpoint, Tanguay_ZF_120hpf_BRN, was analyzed in the positive analysis fitting direction relative to DMSO as the negative control and baseline of activity. Using a type of morphology reporter, gain-of-signal activity can be used to understand changes in developmentals as they relate to the whole embryo. To generalize the intended target to other relatable targets, this assay endpoint is annotated to the zebrafish development intended target family, where the subfamily is brain morphogenesis.
Zebrafish husbandry: Tropical 5D wild-type adult zebrafish were housed in at an approximate density of 1000 per 100 gallon tank at the Sinnhuber Aquatic Research Laboratory, Oregon State University, Corvallis, OR. […] At 24 hpf, embryos were assessed for photomotor response using a custom photomotor response analysis tool (PRAT) and for developmental toxicity endpoints (MO24: mortality at 24 hpf, DP: developmental progression, SM: spontaneous movement, and NC: notochord distortion). At 120 hpf, locomotor activity was measured using Viewpoint Zebralab and assessed for 13 endpoints. Zebrafish acquisition and analysis program (ZAAP), a custom program designed to inventory, acquire, and manage zebrafish data, was used to collect developmental endpoints as either present or absent (i.e., binary responses were recorded). If mortality occurred for an embryo (at either 24 or 120 hpf), the non-mortality endpoints were not measured.

[9] = CCTE_Deisenroth_H295R-HTRF_384WELL_TESTOSTERONE: CCTE's H295R-HTRF Assay Evaluation of Testosterone Concentration, Deisenroth Lab (AID 2284373); conditions: actives raise or lower the signal
Procedure, shortened: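 H295R cells were acclimated 24 h, then exposed 48 h to nine concentrations (0.001–100 uM final) in technical triplicate, n=5. Testosterone in conditioned medium was measured by HTRF (em 620/665 nm). Fitting was bidirectional versus DMSO; CellTiter-Glo viability ran on the same plates.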

[10] = CCTE_Deisenroth_H295R-HTRF_384WELL_CTOX: Cytotoxicity Assessment in CCTE's H295R-HTRF Assay, Deisenroth Lab (AID 2284380; active = hit-call score of the fitted dose curve at least 0.9, where 1 is the maximum)
Procedure, shortened: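 Luminescent ATP viability readout (CellTiter-Glo 2.0), multiplexed on plates used for hormone sampling, after 48 h chemical exposure. Human H295R cells; final concentrations 0.001–100 uM in nine steps, technical triplicates, five experiments; DMSO baseline.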

Measured: AC50

O=S(=O)(O)C(F)(F)C(F)(F)C(F)(F)C(F)(F)C(F)(F)C(F)(F)C(F)(F)C(F)(F)F
active: [3] 32.7 µM and 91 µM | [4] 37.8 µM | [5] 22.5 µM | [6] 32.7 µM and 35.6 µM | [8] 46 µM
inactive: [1] | [2] | [4] | [5] | [7] | [8]

CNC(=O)CSP(=S)(OC)OC
inactive: [9] | [10]

O=C(O)C(F)(F)C(F)(F)C(F)(F)C(F)(F)C(F)(F)C(F)(F)C(F)(F)F
not listed: [9] | [10]
inactive: all other assays above

CC(C)(C)C(O)C(Oc1ccc(Cl)cc1)n1cncn1 (stereo not given)
inactive: [9] | [10]

CCCN(CCOc1c(Cl)cc(Cl)cc1Cl)C(=O)n1ccnc1
inactive: [10]
active: [9] 0.322 µM
